# Reference: PMC4336329 (PLoS ONE, 2015)
# The campaign covered roughly 310,000 compounds. About 14,000 (4.5%) showed an effect of 50% or more. Effects have a minus sign here. Only a selection was taken, and strong results are over-represented in it overall.
# Target: human ether-à-go-go-related gene (hERG) potassium channel (human, UniProt Q12809)
# Assay: primary screen, population patch clamp on CHO cells stably expressing hERG; higher = less effect of the substance
# 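Note: peak tail current of the secondary pulse compared with the same well before compound.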
# human ether-à-go-go-related gene (hERG) potassium channel, sequence (Q12809 whole entry, looked up): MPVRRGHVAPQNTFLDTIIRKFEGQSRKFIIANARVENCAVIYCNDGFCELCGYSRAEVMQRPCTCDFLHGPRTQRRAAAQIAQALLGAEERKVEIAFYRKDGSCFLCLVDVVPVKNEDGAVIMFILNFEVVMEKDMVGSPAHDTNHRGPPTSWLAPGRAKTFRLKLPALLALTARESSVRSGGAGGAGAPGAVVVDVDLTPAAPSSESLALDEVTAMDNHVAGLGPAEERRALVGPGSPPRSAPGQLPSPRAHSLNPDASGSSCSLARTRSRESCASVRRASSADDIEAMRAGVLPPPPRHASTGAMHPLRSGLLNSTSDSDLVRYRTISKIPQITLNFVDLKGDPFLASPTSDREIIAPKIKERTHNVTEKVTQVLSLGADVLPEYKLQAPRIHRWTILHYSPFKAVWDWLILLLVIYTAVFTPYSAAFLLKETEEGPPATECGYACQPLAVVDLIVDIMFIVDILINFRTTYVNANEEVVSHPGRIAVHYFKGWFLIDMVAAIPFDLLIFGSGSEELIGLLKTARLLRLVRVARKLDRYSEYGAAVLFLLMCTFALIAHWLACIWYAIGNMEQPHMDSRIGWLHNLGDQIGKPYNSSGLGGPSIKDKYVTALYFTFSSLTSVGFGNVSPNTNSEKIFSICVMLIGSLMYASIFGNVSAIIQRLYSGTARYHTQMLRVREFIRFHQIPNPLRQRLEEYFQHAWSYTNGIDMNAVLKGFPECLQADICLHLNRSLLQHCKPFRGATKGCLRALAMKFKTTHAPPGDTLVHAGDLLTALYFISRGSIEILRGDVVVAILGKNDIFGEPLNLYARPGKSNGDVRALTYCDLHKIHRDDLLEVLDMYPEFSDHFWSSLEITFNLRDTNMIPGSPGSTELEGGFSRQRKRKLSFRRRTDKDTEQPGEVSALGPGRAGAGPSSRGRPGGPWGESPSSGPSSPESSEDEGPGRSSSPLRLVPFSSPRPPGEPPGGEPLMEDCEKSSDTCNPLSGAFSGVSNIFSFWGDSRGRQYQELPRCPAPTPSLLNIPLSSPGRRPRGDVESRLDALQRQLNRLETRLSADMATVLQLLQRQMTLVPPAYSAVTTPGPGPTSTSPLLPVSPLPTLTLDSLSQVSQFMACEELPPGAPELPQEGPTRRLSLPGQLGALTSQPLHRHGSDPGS
row,SMILES,"hERG current change (%, negative = inhibition) at 10uM"
1,COC(=O)c1ccc(NC(=S)NC2CCc3ccccc32)cc1 (stereo not shown),-13.9%
2,COc1ccc(C(=O)N/C(=C\c2ccco2)C(=O)NCCN2CCOCC2)cc1,8.33%
3,Cc1cc(C)c2cc(C#N)c(NCCCNC(=O)CCC(=O)O)nc2c1,12.2%
4,Cl.c1ccc(SCCOCCN2CCOCC2)cc1,14.3%
5,O=C(NC1CCN(Cc2ccccc2)CC1)C1CCN(c2nnc(-n3cccc3)s2)CC1,-59%
6,Cc1cccc(C)c1NC(=O)CN(C)C(=O)c1ccc(-n2cncn2)c([N+](=O)[O-])c1,-6.43%
7,C[C@H]1CCC[C@H](O)CCCCCc2cc(O)cc(O)c2C(=O)O1,-51%
8,Cc1cc(C)c(S(=O)(=O)N2CCOC2CNC(=O)C(=O)NCCN(C)C)c(C)c1 (stereo not shown),13.1%
9,O=C1CC(c2ccco2)CC(O)=C1C=NCCN1CCN(C(=S)Nc2ccccc2)CC1 (stereo not shown),-54.1%
10,CN(C)CCNC(=O)c1ccccc1-c1cc2ccccc2c(=O)o1,-54.6%
11,CC(=O)c1ccc(N2CCN(C(=O)/C=C/c3ccc4ccccc4n3)CC2)cc1,-54.4%
12,Cn1c(SCC(=O)N2CCCc3ccccc32)nnc1-c1c[nH]c2ccccc12,-10.2%
13,COc1ccc(/C=C2/C(=O)OCc3cc(OC)c(OC)cc32)c(OC)c1,-27.8%
14,CCOc1ccccc1OCC(=O)OCC(=O)c1c(N)n(CC(C)C)c(=O)n(C)c1=O,-67.5%
15,CC(=O)Nc1ccc(NC2=CC(=O)c3ccccc3C2=O)cc1,11.6%
16,CC1=NN(Cc2ccccc2)C(=O)C1,-0.313%
17,CC(C)CCC(O)(CCC(C)C)C(=O)NNc1ccccc1,-0.649%
18,COc1cc(/C=N/Nc2nc(N3CCCC3)nc(N3CCCC3)n2)ccc1O,-37.7%
19,O=C(CCNC(=O)c1ccco1)Nc1ccc(Cl)c(C(F)(F)F)c1,-16.3%
20,O=C(O)CCCN1C(=O)C2C3c4ccccc4C(c4ccccc43)[C@@H]2C1=O (stereo partly shown),13%
21,CCC(=O)N1CCc2cc(OC)c(OC)cc2C1COc1ccc(C(=O)OC)cc1 (stereo not shown),-1.37%
22,Cn1c(SCC(=O)NNC(=O)c2ccccc2O)nnc1-c1ccccc1,18%
23,CN(C)CCCN(C(=O)c1ccc(C(=O)c2ccccc2)cc1)c1nc2cc3c(cc2s1)OCO3.Cl,-56.3%
24,COc1ccc(C2=CC(=O)C[C@H](c3ccc(F)cc3)C2)cc1F,-16.5%
25,COc1ccc(OCCN(C)Cc2c(O)ccc3ccccc23)cc1,19%
26,CN1CCN(c2ccc(NC(=O)COc3ccc4ccccc4c3)cc2)CC1,-17.3%
27,c1ccc2c(c1)OCC(CNc1ncnc3sccc13)O2 (stereo not shown),-20.9%
28,O=[N+]([O-])c1ccccc1-c1cc(-c2ccccc2)cc(-c2ccccc2)[n+]1Cc1ccccc1Cl.[O-][Cl+3]([O-])([O-])[O-],-78.7%

row,SMILES,"hERG current change (%, negative = inhibition) at 10uM"
1,Cc1c(CCOC(=O)C2C3CC4CC(C3)CC2C4)sc[n+]1CC(=O)c1ccc(Br)cc1.[Br-] (stereo not shown),-31.4%
2,CCOC(=O)C1CCN(Cc2cccc(OCc3ccccc3)c2)CC1.O=C(O)C(=O)O,-43.2%
3,N/C(=N\OC(=O)/C=C/c1ccccc1)c1ccccc1,3.82%
4,CCOCCCNC(=O)CN1CCN(Cc2ccccc2C)C1=O,-5.69%
5,Cn1cc(CN2CCCC(C(=O)c3ccc(-c4ccccc4)cc3)C2)cn1 (stereo not shown),-34.4%
6,COc1cccc2cc(C(=O)Nc3cc(C)cc(C)c3)/c(=N/NS(=O)(=O)c3ccccc3)oc12,19.5%
7,O=C(O)/C=C/c1cccc(NC(=O)c2ccccc2)c1,9.14%
8,CN(C)NC1CC(=O)N(c2ccccc2)C1=O (stereo not shown),15.9%
9,Cc1ccc(CSCC(=O)N2CCN(c3ccccc3)CC2)cc1,-9.06%
10,CN(CC(=O)Nc1ccccc1Br)C(=O)c1cccn1C,16.2%
11,O=C(Nc1cccc(-c2cccc(Cl)c2)c1)C1CCN(C2CCC2)CC1,-73.7%
12,CCOc1ccc(NC(=S)N(CCN2CCOCC2)Cc2cc3cc4c(cc3[nH]c2=O)OCO4)cc1,-34.6%
13,O=C(NCCN1C(=O)S/C(=C\c2cccnc2)C1=O)c1cccc(OC(F)F)c1,-48.7%
14,COc1ccc(C2c3ccc(O)cc3Oc3ncn4nc(-c5cccnc5)nc4c32)cc1OC (stereo not shown),-56.9%
15,CC(=O)Nc1ccc(NC(=O)COc2ncnc3ccccc23)cc1,-7.63%
16,O=C(c1ccc([N+](=O)[O-])s1)N1CCN(c2ccccn2)CC1,-20.4%
17,OCCOCCn1c(C2CCCN2c2nc(-c3ccc(F)cc3)cs2)nc2cc(Cl)c(Cl)cc21 (stereo not shown),-28.7%
18,O=[N+]([O-])c1ccc(Cl)c(NC(=S)N2CCCC2)c1,5.47%
19,Cc1cc(C(=O)NC2CC(C)(C)Cc3c2cnn3-c2ccccc2)n[nH]1 (stereo not shown),-19.2%
20,CC(C(=O)NCc1ccccc1Cl)n1cc([N+](=O)[O-])cn1 (stereo not shown),4.65%
21,O=[N+]([O-])c1ccc(Sc2nccn2Cc2ccccc2)c([N+](=O)[O-])c1,-57.9%
22,Cc1nc2ccc([N+](=O)[O-])cc2[nH]1,7.21%
23,CN(C)S(=O)(=O)c1cccc(COC(=O)Cc2c(F)cccc2Cl)c1,9.75%
24,CCOC(=O)N1CCC(NC(=O)C2CCCN(Cc3nc(-c4cccc(C)c4)oc3C)C2)CC1 (stereo not shown),-63.6%
25,CCc1cc2c(=O)n(N)c(CCC(=O)O)nc2s1,-8.56%
26,CCN(CC)CCN(C(=O)c1ccc(S(=O)(=O)N2CCCC2)cc1)c1nc2cc(C)cc(C)c2s1.Cl,-44.1%
27,Cc1ccc2cc(NC(=O)c3cccc(F)c3)ccc2n1,0.701%
